The supplement of paper PMC9925115
Structures can show the parent of a compound that is named as a salt.

tested on: FLX1 + dox-induced PRKAR1A G325D; experiment: difference in log2 fold change of viability vs plate median (dox-induced PRKAR1A G325D minus uninduced); higher = compound less effective when PKA is inhibited; conditions: concentration: not stated (2 or 5 uM); 5 days
Protocol: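 For each plate a log2 fold change vs the plate median was derived, and the values without dox were subtracted from those with dox, averaged over three biological replicates.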

| Compound | difference in log2 fold change of viability |
| --- | --- |
| COc1ccc(-c2ccc3c(N4CCOC[C@@H]4C)nc(N4CCOC[C@@H]4C)nc3n2)cc1CO | 1.55 |
| COc1cc2ncnc(Nc3ccc(F)c(Cl)c3)c2cc1NC(=O)/C=C/CN1CCCCC1 | -0.0217 |
| O=C1NC(=O)C(c2cnc3ccccn23)=C1c1cn2c3c(cc(F)cc13)CN(C(=O)N1CCCCC1)CC2 | 0.116 |
| COCC(=O)NC/C=C/c1ccc2ncnc(Nc3ccc(Oc4ccc(C)nc4)c(C)c3)c2c1 | 0.0049 |
| O=c1cc(N2CCOCC2)oc2c(-c3ccccc3)cccc12 | 0.224 |
| CN1CCC(CNc2ccc3ncc(-c4cccc(OC(F)(F)F)c4)n3n2)CC1 [SGI-1776 free base] | -0.0813 |
| C[C@@H](N)[C@H]1CC[C@H](C(=O)Nc2ccncc2)CC1 | 0.511 |
| Cc1ccc(Nc2nccc(N(C)c3ccc4c(C)n(C)nc4c3)n2)cc1S(N)(=O)=O | -0.0987 |
| Cc1cc(NC(=O)c2cccc(NC(=O)/C=C/CN(C)C)c2)ccc1Nc1nccc(-c2cccnc2)n1 | -0.217 |
| CCn1c(-c2nonc2N)nc2c(C#CC(C)(C)O)ncc(OC[C@H]3CCCNC3)c21 | 0.00672 |
| CC(C)(C)c1cc(/C=C(\C#N)C(N)=S)cc(C(C)(C)C)c1O [Tyrphostin AG 879] | 0.264 |
| CCC[C@H](NC(=O)/C(C#N)=C/c1cccc(Br)n1)c1ccccc1 [Degrasyn (WP1130)] | 0.135 |
| N#Cc1c(Oc2ccc(F)c(NC(=O)Cc3cccc(C(F)(F)F)c3)c2)ccc2nc(NC(=O)C3CC3)sc12 | -0.168 |
| O=C1NCCc2[nH]c(-c3ccncc3)cc21 | 0.179 |
| CCOc1ccn(-c2ccc(F)cc2)c(=O)c1C(=O)Nc1ccc(Oc2ccnc(N)c2Cl)c(F)c1 | 0.114 |
| CN(C[C@@H]1COCCO1)S(=O)(=O)Nc1ccc2ccc3ncc(-c4cnn(C)c4)cc3c(=O)c2c1 | -0.247 |
| O=S(=O)(NCCNC/C=C/c1ccc(Br)cc1)c1cccc2cnccc12 | -0.243 |
| C[C@@]1(C(=O)Nc2ccc(F)nc2)CCCN1c1nc(Nc2cc(C3CC3)n[nH]2)c2cccn2n1 | -1.23 |
| CCN(CC)CCNC(=O)c1c(C)[nH]c(/C=C2\C(=O)Nc3ccc(F)cc32)c1C [Sunitinib Malate] | -0.043 |
| CN(C)C/C=C/C(=O)Nc1cc2c(Nc3ccc(F)c(Cl)c3)ncnc2cc1O[C@H]1CCOC1 [Afatinib (BIBW2992)] | -1.66 |

| Compound | difference in log2 fold change of viability |
| --- | --- |
| CO[C@H]1C[C@@H]2CC[C@@H](C)[C@@](O)(O2)C(=O)C(=O)N2CCCC[C@H]2C(=O)O[C@H]([C@H](C)C[C@@H]2CC[C@H](n3cnnn3)[C@H](OC)C2)CC(=O)[C@H](C)/C=C(\C)[C@@H](O)[C@@H](OC)C(=O)[C@H](C)C[C@H](C)/C=C/C=C/C=C/1C [Zotarolimus(ABT-578)] | 0.358 |
| Cc1ccc(NC(=O)c2ccc(CN3CCN(C)CC3)cc2)cc1Nc1nccc(-c2cccnc2)n1 [Imatinib Mesylate (STI571)] | 0.343 |
| COC(=O)c1ccc2c(c1)NC(=O)/C2=C(\Nc1ccc(N(C)C(=O)CN2CCN(C)CC2)cc1)c1ccccc1 [Nintedanib (BIBF 1120)] | -4.27 |
| Cc1cc(Nc2cc(N3CCN(C)CC3)nc(/C=C/c3ccccc3)n2)n[nH]1 | -0.0361 |
| O=C1NC(=O)[C@@H](c2cn3c4c(cccc24)CCC3)[C@@H]1c1c[nH]c2ccccc12 [Tivantinib (ARQ 197)] | 0.768 |
| Cn1cc(-c2ccc3ncc(Cc4ccc5ncccc5c4)n3n2)cn1 | -0.0241 |
| CO[C@H]1C[C@@H]2CC[C@@H](C)[C@@](O)(O2)C(=O)C(=O)N2CCCC[C@H]2C(=O)O[C@H]([C@H](C)C[C@@H]2CC[C@@H](OP(C)(C)=O)[C@H](OC)C2)CC(=O)[C@H](C)/C=C(\C)[C@@H](O)[C@@H](OC)C(=O)[C@H](C)C[C@H](C)/C=C/C=C/C=C/1C [Ridaforolimus (Deforolimus, MK-8669)] | 0.419 |
| Cc1cc2c(F)c(Oc3ncnn4cc(OC[C@@H](C)OC(=O)[C@H](C)N)c(C)c34)ccc2[nH]1 | 0.461 |
| CCS(=O)(=O)c1cccc(-c2cc(C(=O)NC3CCN(C)CC3)c(C)c3[nH]c4ncc(C)cc4c23)c1 | -0.102 |
| C[C@H](NC(=O)/C(C#N)=C/c1cccc(Br)n1)c1ccccc1 | -0.381 |
| O=S(=O)(c1cccc2cnccc12)N1CCCNCC1 [Fasudil (HA-1077) HCl] | -0.15 |
| Oc1cccc(-c2nc(N3CCOCC3)c3oc4ncccc4c3n2)c1 | 0.496 |
| CN1CCN(S(=O)(=O)c2ccc(-c3cnc(N)c(C(=O)Nc4cccnc4)n3)cc2)CC1 | -0.529 |
| CNC(=O)c1nn(C)c2c1C(C)(C)Cc1cnc(Nc3ccc(N4CCN(C)CC4)cc3)nc1-2 | 0.64 |
| Clc1ccc(C2(c3ccc(-c4cn[nH]c4)cc3)CCNCC2)cc1 | 0.734 |
| CN1CCN(Cc2ccc(-c3cnc4[nH]cc(-c5ccc6[nH]ccc6c5)c4c3)cc2)CC1 | -0.00541 |
| Cc1[nH]c(/C=C2\C(=O)Nc3ccc(S(=O)(=O)N(C)c4cccc(Cl)c4)cc32)c(C)c1C(=O)N1CCN(C)CC1 | 0.163 |
| Cc1cc2c(F)c(Oc3ncnn4cc(OC[C@@H](C)O)c(C)c34)ccc2[nH]1 | 0.515 |
| Oc1ccc(-c2nc(-c3ccc(F)cc3)c(-c3ccncc3)[nH]2)cc1 | 0.0143 |
| CCc1cnn2c(NCc3ccc[n+]([O-])c3)cc(N3CCCC[C@H]3CCO)nc12 | 0.265 |
